Compound activity deposited in PubChem by National Center for Advancing Translational Sciences (NCATS).
IL1B secr inh = qHTS for Inhibitors of Inflammasome Signaling: IL-1-beta AlphaLISA Primary Screen. 360,000 tested, 4.7% active. THP-1 LPS/ATP IL-1B secretion, AlphaLISA, 16 h; stronger effect = lower value. activity change, % at 57.5 µM; in the data active = activity change below about -50%; inconclusive = mostly about -30% to -49%
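THP-1 cells pretreated 1 hr with compounds (up to 57.5 uM final), then stimulated with LPS (250 ng/mL final) plus ATP (1.25 mM final); secreted IL-1B measured by AlphaLISA after 16 hr, decreased signal indicating inhibition.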
RORgamma inh = qHTS for inhibitors of ROR gamma transcriptional activity; Nuclear receptor ROR-gamma (Mus musculus), P51450; Drosophila S2 Gal4-RORgamma UAS-luciferase reporter, 20 h; Potency, µM (titrated, usually from 53.6 µM), inactives show at the highest dose activity change, negative = inhibition, most hits filed as inhibitors; 310,000 tested, 5.4% active; note: potency is the fitted concentration of half-maximal effect; nearly all actives have a fitted effect of over 60% in size
Target sequence (P51450 whole entry, looked up, the tested form may be a part): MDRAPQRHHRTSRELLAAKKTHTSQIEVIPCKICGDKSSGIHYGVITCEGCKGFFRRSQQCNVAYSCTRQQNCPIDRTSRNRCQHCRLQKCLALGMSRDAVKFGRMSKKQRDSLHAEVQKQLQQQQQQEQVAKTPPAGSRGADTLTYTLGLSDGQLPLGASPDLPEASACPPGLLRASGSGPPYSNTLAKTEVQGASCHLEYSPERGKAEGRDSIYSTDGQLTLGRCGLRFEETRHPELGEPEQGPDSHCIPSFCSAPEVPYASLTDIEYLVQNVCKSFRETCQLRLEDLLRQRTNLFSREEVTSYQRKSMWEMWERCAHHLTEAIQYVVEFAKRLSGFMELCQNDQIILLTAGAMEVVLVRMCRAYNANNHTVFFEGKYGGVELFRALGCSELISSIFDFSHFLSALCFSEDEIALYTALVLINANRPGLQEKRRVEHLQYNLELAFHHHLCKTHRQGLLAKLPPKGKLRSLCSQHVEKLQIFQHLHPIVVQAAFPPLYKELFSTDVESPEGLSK
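Using a luciferase readout, inhibitors were identified by reduced reporter activity in Drosophila cells coexpressing a copper-inducible Gal4–ROR gamma fusion and UAS-driven Photinus luciferase, incubated 20 hr after 700 uM copper sulfate.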
VP16 counter = VP16 counterscreen qHTS for inhibitors of ROR gamma transcriptional activity. Drosophila S2 Gal4-VP16 UAS-luciferase, luminescence, 20 h. Potency, µM (top dose mostly 53.6 µM), inactives show at the top dose activity, negative = inhibition, actives largely listed as inhibitors. 310,000 tested, 3.5% active;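 note: Gal4-VP16 expression switched on by copper sulfate through the metallothionein promoter; potency is the fitted concentration of half-maximal effect; nearly all actives have a fitted effect of over 50% in size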
TDP1 cell noCPT = qHTS for Inhibitors of human tyrosyl-DNA phosphodiesterase 1 (TDP1): qHTS in cells in absence of CPT | DT40 Tdp1-/- hTDP1 cells, no CPT, ATP luminescence, 48 h | Potency, µM (doses to about 46.2 µM), without a hit: at the highest dose activity change, negative = growth inhibition, most hits filed as inhibitors | 420,000 tested, 15% active | AID 686978, 2013; note: potency is the fitted concentration of half-maximal effect; nearly all actives have a fitted effect of over 55% in size
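Growth kinetics read by CellTiter-Glo luminescence after ≥48 hr at 37 °C. Cells: DT40 Tdp1-/- stably carrying human TDP1, 400 per well, compound exposure in the absence of CPT (DMSO vehicle).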
LDHA inh = qHTS assay for inhibitors of human lactate dehydrogenase; activity change, % (values are at about 110 or 230 µM); 480,000 tested, 0.15% active; L-lactate dehydrogenase A chain (Homo sapiens), P00338; purified LDHA, NADH/diaphorase-resazurin fluorescence; stronger effect = lower value; in the data active = activity change below about -30%; inconclusive = mostly about -25% to -30%;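 note: plate controls were DMSO wells for no effect and wells without enzyme for full effect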
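Human LDH5 (2 nM) was incubated with 0.06 mM NADH and 0.2 mM pyruvate for 5 min at room temperature in Tris pH 7.4. Remaining NADH was coupled through diaphorase/resazurin, and resorufin fluorescence was read at 0 and 20 min.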
TDP1 cell CPT = qHTS for Inhibitors of human tyrosyl-DNA phosphodiesterase 1 (TDP1): qHTS in cells in presence of CPT | chicken DT40 Tdp1-/-;hTDP1 cells + 20 nM CPT, ATP luminescence, 48 h | Potency, µM (titrated, usually from 46.2 µM), for the others: top-dose activity change, negative = growth inhibition, most hits filed as inhibitors | 420,000 tested, 12% active | AID 686979, 2013; note: potency is the fitted concentration of half-maximal effect; nearly all actives have a fitted effect of over 55% in size
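Chicken DT40 Tdp1-/- cells complemented with human TDP1, 400 cells/well, exposed to compounds plus 20 nM camptothecin for at least 48 h at 37 C; viability read as ATP content by CellTiter-Glo luminescence.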
Numbers without * were called inactive; ? = inconclusive; . = not tested or not shown. Most compounds without a hit are left out; they make up all but 18% or so of the library. Unless noted, calls come from the whole dose curve; as a rule, active = well fitted curve in the direction sought with a large enough effect; inconclusive = small, poorly fitted or top-dose-only effect, or another doubt; inactive = no such curve, though single readings can be large; an effect the other way counts as inactive or inconclusive. Unless noted, % is set by controls: 0 for no effect and ±100 for the full control effect.

SMILES	IL1B secr inh	RORgamma inh	VP16 counter	TDP1 cell noCPT	LDHA inh	TDP1 cell CPT
O=C(NCCc1ccc(Cl)cc1)c1ccc2c(c1)N(Cc1ccccc1)C(=O)CS2	.	.	.	18µM*	-8	16µM*
Cc1ccc(NC(=O)c2ccc(CNS(=O)(=O)c3ccc4c(c3)C(C)(C)C(=O)N4C)cc2)cc1C	.	.	.	12µM*	1	15µM*
Oc1ccc(Cl)cc1C=NCc1cccc(C(F)(F)F)c1	.	.	.	.	0	.
Cc1ccc(C(=O)NCCN2CCc3ccccc3C2)cc1F	.	.	.	.	-3	.
Cc1noc(C)c1COc1ccccc1C(=O)N1CCN(c2cccc(C(F)(F)F)c2)CC1	-10	.	.	4.6µM*	3	5.2µM*
O=C(Nc1nc2ccccc2[nH]1)NC1CCCCC1	-14	11µM*	?	2%	-7	?
CCOc1ccc2oc(=O)cc(CN3CCN(c4ccc(OC)cc4)CC3)c2c1	.	.	.	21µM*	4	?
COc1cccc(CN2CCC2(C)C(=O)Nc2cccc(Oc3ccccc3)c2)c1OC (stereo not given)	-21	.	.	21µM*	-2	23µM*
C/C=C/C=C/C(=O)NC(C)c1ccc(SC)cc1 (stereo not given)	.	.	.	.	7	.
COc1cccc(-n2ccnc2SCC(=O)Nc2ccccc2)c1	-15	-23%	3%	8.2µM*	-2	5.8µM*
CCCCn1cc(S(=O)(=O)c2ccc(OC)cc2)c(=O)c2cc(F)c(F)cc21	.	.	.	?	-4	18µM*
CC(C)NS(=O)(=O)c1ccc(OCC(=O)N2CCN(c3cccc(Cl)c3)CC2)cc1	.	.	.	23µM*	-12	15µM*
CCOC(=O)c1[nH]c2cc3c(cc2c1NC(=O)CN1CC(C)CC(C)C1)OCO3 (stereo not given)	-17	-13%	-9%	26µM*	2	?
N/C(CSc1ccc(Cl)cc1)=N\S(=O)(=O)c1ccc(Cl)cc1	-14	5%	8%	-19%	-7	-5%
COc1ccc(N2CCN(Cc3cc(=O)oc4cc(C)c(Cl)cc34)CC2)cc1	0	-23%	4%	-23%	1	?
CC(=O)c1cc2c(cc1NC(=O)c1cc(C)nn1-c1ccccc1)OCO2	24	1%	-15%	3.7µM*	-12	5.2µM*
COc1ccc(CNC(=O)CN2C(=O)CSc3ccc(S(=O)(=O)N(C)C)cc32)cc1	.	.	.	-29%	3	-24%
COc1ccc(-c2cc(-c3ccc(OC)cc3)c(C#N)c(SC)n2)cc1	-2	?	1%	-28%	-4	-27%
COc1ccc(-c2nc(CNC(=O)NC(C)C)c(C)o2)cc1	.	.	.	.	5	.
CCOC(=O)c1ccc(NC(=O)c2cc(N3CCCCS3(=O)=O)ccc2Cl)cc1	.	.	.	.	7	.
Cc1cccc(Cn2c(C)nc3c(N)c(C)c(C)cc32)c1	-7	13µM*	?	16µM*	5	-16%
Cc1ccc(N2CCN(CCCN3C(=O)C4CCCN4C3=O)CC2)cc1 (stereo not given)	0	1%	-8%	-1%	0	-25%
COc1cc(CN2CCN(Cc3ccc(C)cc3)C(CCO)C2)cc(OC)c1O (stereo not given)	1	-1%	2%	?	28	21µM*
Clc1ccc2c(NCc3ccccc3)ccnc2c1	-99*	11%	-22%	10µM*	-2	?
O=C(Nc1ccccc1)Nc1cccc(-c2cn3cccnc3n2)c1	-14	20%	4%	?	-8	-14%
SMILES	IL1B secr inh	RORgamma inh	VP16 counter	TDP1 cell noCPT	LDHA inh	TDP1 cell CPT
COc1cc(F)ccc1NS(=O)(=O)c1cc(C(=O)O)ccc1OC	.	.	.	.	-4	.
CC(C)(C)CC(=O)NCC(=O)O	.	.	.	.	10	.
COc1ccccc1C#CC1=CC(=O)CC(C)(C)C1	?	.	.	9.2µM*	-1	16µM*
Cc1oc(C(C)(C)C)cc1-c1cc(NC(=O)c2ccc([N+](=O)[O-])cc2)n[nH]1	-63*	?	-11%	?	-11	?
CCc1ccc(C2CC(c3ccc(C)cc3)n3nc(N)nc3N2)cc1 (stereo not given)	-9	.	.	?	-2	?
CCOc1ccc(-c2cc(C(=O)Nc3ccc4c(c3)OCCO4)c3ccccc3n2)cc1	5	15%	4%	10µM*	-3	?
Cc1cccc2c1c1ccc3c(c1n2C)C(=O)C=CC3=O	10	27%	-10%	0.41µM*	2	0.46µM*
CN(C)c1ncnc2c1NC1=C(S2)C(=NCCCC(=O)O)CC(C)(C)C1	-10	-33%	-1%	?	8	21µM*
Cc1cccc(NC(=S)NC2CC3CCCC(C2)N3Cc2ccco2)c1 (stereo not given)	-16	11µM*	?	-13%	-4	?
CCOc1ccc(NCc2cc3cc(OC)ccc3[nH]c2=O)cc1	45	24%	?	21µM*	5	5.8µM*
O=C(NCCCN1CCCC1)c1ccc2c(c1)N(Cc1cccc(Cl)c1)C(=O)c1ccccc1S2(=O)=O	-10	.	.	?	-9	?
CCc1ccc(C2CC(c3ccccc3)n3ncnc3N2)cc1 (stereo not given)	-14	18µM*	-4%	-29%	-2	?
CCOC(=O)/C(C)=N/NC(=O)c1ccc([N+](=O)[O-])cc1	0	-136%	-11%	-7%	-8	16%
CCOC(=O)C(=O)N(C)c1c(CC)nc2c(OCc3cc(Cl)cc(Cl)c3)cccn12	-14	.	.	21µM*	0	18µM*
Cc1ccc(SC[C@H](CC(C)C)N2CCN(CCc3ccccc3)CCC2=O)cc1	26	26%	-13%	?	1	?
Cc1cccc(NC(=O)CN2CCN(CCc3ccccc3)CC2)c1	.	.	.	.	-25	.
COC(=O)c1ccc(/C=C/c2c(-c3ccc(OC)cc3)oc3ccc(N4CCOCC4)cc23)cc1	-6	4%	-9%	23µM*	-2	?
CN(C)c1ncccc1CNC(=O)c1nccnc1N	.	.	.	.	3	.
CC1CSc2ccc(S(=O)(=O)N3CCN(c4ccccc4F)CC3)cc2NC1=O (stereo not given)	.	.	.	.	0	.
COc1cccc(Nc2nc(C(N)COCc3ccccc3)cs2)n1 (stereo not given)	.	.	.	?	-5	?
